The text below walks through data of PubChem BioAssay AID449739 (Vanderbilt High Throughput Screening Facility, 2010).

SMILES strings stand for the structures. About 4,200 (4.2%) of roughly 100,000 compounds were called active. This excerpt belongs to a sample that is enriched for actives. A number with no mark means an inactive call.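 How the source made its calls: active means single-dose well whose peak fluorescence ratio is a statistical outlier from its plate by either plate-standardised score or position-corrected B-score; inactive means the rest.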

The target of this assay is Voltage-dependent T-type calcium channel subunit alpha-1H (Homo sapiens) (UniProt O95180). Description: Cav3.2 calcium influx blockers – cell-based, Fluo-4 calcium fluorescence, FDSS, MLSMR library, primary screen (AID 449739). The settings on record: Cav3.2-expressing cells, at 10 µM, hits give low values.
Voltage-dependent T-type calcium channel subunit alpha-1H (Homo sapiens), sequence (O95180 whole entry, looked up): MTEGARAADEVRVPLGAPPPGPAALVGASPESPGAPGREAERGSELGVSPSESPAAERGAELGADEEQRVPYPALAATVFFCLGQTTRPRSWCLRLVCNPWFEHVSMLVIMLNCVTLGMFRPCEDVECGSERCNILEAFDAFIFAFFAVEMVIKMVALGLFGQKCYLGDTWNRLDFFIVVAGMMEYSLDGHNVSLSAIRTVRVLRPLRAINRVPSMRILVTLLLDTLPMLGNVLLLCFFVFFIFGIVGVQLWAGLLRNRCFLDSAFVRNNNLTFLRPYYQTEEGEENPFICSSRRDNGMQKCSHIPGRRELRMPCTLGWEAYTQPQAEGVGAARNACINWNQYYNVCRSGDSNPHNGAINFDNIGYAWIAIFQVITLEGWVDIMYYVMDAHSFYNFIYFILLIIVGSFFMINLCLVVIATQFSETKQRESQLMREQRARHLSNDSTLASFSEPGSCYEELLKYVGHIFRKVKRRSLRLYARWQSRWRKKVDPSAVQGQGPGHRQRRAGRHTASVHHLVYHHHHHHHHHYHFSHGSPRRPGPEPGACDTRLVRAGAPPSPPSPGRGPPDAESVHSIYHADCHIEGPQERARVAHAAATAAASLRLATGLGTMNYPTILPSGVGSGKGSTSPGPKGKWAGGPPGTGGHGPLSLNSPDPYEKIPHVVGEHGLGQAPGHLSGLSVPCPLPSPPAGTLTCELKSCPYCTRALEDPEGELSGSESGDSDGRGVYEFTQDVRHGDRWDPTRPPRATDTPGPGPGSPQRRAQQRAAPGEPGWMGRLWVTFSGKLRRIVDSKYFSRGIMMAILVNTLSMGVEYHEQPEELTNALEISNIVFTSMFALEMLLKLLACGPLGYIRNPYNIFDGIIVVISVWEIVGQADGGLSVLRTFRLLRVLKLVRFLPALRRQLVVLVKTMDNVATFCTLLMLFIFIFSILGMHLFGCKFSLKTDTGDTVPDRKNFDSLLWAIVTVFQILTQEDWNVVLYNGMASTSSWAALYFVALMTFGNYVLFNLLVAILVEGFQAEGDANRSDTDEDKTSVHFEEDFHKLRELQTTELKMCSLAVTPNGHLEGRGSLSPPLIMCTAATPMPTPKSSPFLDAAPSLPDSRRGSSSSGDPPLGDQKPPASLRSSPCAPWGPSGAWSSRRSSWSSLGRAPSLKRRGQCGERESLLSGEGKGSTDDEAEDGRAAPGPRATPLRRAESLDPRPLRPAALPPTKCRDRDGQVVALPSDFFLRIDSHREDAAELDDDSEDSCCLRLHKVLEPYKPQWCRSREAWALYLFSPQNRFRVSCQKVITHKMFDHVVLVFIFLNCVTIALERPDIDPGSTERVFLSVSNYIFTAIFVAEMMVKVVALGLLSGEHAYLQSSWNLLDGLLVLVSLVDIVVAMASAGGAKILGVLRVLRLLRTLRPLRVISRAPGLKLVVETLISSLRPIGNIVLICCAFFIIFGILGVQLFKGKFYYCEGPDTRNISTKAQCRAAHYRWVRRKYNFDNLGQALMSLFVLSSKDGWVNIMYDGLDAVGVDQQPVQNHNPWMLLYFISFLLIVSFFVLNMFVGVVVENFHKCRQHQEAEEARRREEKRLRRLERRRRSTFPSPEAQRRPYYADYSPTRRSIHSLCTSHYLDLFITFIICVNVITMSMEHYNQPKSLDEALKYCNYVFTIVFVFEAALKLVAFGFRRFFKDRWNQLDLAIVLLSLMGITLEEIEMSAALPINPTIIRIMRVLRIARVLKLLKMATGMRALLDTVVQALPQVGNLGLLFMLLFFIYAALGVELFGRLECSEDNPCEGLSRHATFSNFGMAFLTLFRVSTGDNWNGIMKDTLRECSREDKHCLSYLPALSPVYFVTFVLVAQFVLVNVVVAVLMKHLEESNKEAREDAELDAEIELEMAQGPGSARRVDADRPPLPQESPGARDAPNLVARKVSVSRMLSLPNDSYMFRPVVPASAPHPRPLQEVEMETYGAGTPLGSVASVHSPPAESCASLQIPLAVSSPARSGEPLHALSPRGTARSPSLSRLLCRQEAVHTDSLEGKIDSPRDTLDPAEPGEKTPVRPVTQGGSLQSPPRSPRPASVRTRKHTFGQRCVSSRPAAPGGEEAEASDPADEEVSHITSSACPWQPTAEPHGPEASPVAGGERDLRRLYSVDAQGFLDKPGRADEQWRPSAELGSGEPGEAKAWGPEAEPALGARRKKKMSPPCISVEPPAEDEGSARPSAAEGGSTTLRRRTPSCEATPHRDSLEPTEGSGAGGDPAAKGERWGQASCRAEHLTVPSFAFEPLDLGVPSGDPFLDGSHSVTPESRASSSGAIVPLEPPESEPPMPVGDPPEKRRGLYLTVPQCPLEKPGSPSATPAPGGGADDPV
Consider `COC(=O)CCCC1=CC2=C(c3ccccc3)C(=O)C(C)(OC(=O)C3CCCC3)C(=O)C2=CN1c1ccc(OC)cc1` (stereo not drawn), for which the B-score is 0.00545.

As to `O=C(COC(=O)C12CC3CC(CC(C3)C1)C2)NCc1ccco1`, the B-score is -0.704. With `COc1ccc(CCNC(=O)C2CCN(c3nn4c(=O)cc(C)nc4s3)CC2)cc1OC`, the B-score is 0.351.

Take `CCOC(=O)C1Nc2ccc(C(F)(F)F)cc2C2C=CCC12` (stereo not drawn): the B-score is -0.137.

`CC1C/C(=N/NC(=O)c2cccs2)CC(C)(C)C1` (stereo not drawn): the B-score was 0.092. `COc1ccc2oc(C)c(NC(C)=O)c2c1`: the B-score is 0.131. Under `CCCCN1C(N)=NC[C@@H]1CC1CCCCC1` stands 0.078; under `C/C(=N\NS(=O)(=O)c1cccc([N+](=O)[O-])c1)c1cc2ccccc2o1`, -0.824; under `CCS(=O)(=O)n1nc(-c2ccccc2)nc1SCc1ccccc1`, -3.19 (active). Under `Cc1nn(CC(=O)Nc2nc3ccccc3s2)c(C)c1[N+](=O)[O-]` stands -1.65. With `CCOc1ccc(NC(=O)CC2NCCNC2=O)cc1` (stereo not drawn), the B-score is 0.0128. Under `O=C(CN1CCN(CC(=O)Nc2ccc3c(c2)OCO3)CC1)Nc1ccc(F)cc1` stands 2.27. `COc1ccccc1NC(=O)[C@H](COCc1ccccc1)NC(=O)OC(C)(C)C`: the B-score was -4.41 (active). Under `OCCCN1c2ccccc2Nc2nnc(-c3ccccc3)cc21` stands 0.492.

Regarding `CC(=O)c1ccc2c(ccc3ccccc32)c1`, the B-score was -0.705. Under `O=C(CSc1nnc(-c2c[nH]c3ccccc23)o1)c1ccccc1` stands 0.381; under `CCOc1ccc2nc(N3CCCN(C(=O)Nc4ccccc4C)CC3)c(C#N)cc2c1`, -4.45 (active). With `CNC(=O)c1csc(-c2ccccc2)n1`, the B-score was 0.414.

Turning to `O=C(NCCc1ccccc1)/C(=C\c1ccc([N+](=O)[O-])cc1)NC(=O)c1ccccc1`, the B-score is 0.653. Under `Cc1cccc(S(=O)(=O)CC(=O)Nc2nc(-c3ccccc3)cs2)c1` stands -8.29 (active); under `O=C(NCCCCc1ccccc1)C1CC(c2ccc([N+](=O)[O-])cc2)=NO1` (stereo not drawn), -2.65; under `CCOC(=O)CSc1ncc(-c2cccc(Cl)c2)cn1`, 0.28.

`CCCCC(=O)Nc1nc(C)c(-c2csc(Nc3ccc(Cl)cc3)n2)s1`: the B-score is 0.015. Consider `Cc1cccc(C(=O)Nc2ccccc2-c2nnn(CC(=O)Nc3ccc4c(c3)OCCO4)n2)c1`, for which the B-score is 0.0432. Under `O=C(c1ccc(-n2cnnn2)cc1)N1CCN(C(c2ccccc2)c2ccccc2)CC1` stands -4.29 (active). Under `CC1(C)C=C2[C@H]3CC[C@@H]4[C@@]5(C)CCC(=O)C(C)(C)[C@@H]5CC[C@@]4(C)[C@]3(C)CC[C@@]2(C(=O)O)CC1` stands -0.0499; under `COc1cccc2c1OCC(C(=O)NCc1ccc(Cl)cc1Cl)=C2`, -1.48; under `C/C(=N\NS(=O)(=O)c1ccc(Br)cc1)c1cccs1`, -5.02 (active). In the case of `Cc1cc(C)cc(OCc2nnc(SCC(=O)Nc3ccccc3)o2)c1`, the B-score is 0.346. For `CCOC(=O)N1CCN(C(=O)CN(C2CCCCC2)S(C)(=O)=O)CC1`, the B-score was -0.0305. Under `Cc1ccc(C)c(N(CC(=O)NCc2ccco2)C(=O)CCC(=O)Nc2ccccn2)c1` stands -2.66; under `O=C(NCC(=O)N(Cc1cccs1)C(C(=O)NC1CCCCC1)c1ccco1)c1cccs1` (stereo not drawn), -6.73 (active).

As to `Clc1cccc(-c2nc3nc4ccccc4nc3n2Cc2ccco2)c1`, the B-score is -2.21. Under `Cc1noc(C)c1S(=O)(=O)N(CC(=O)Nc1ccc2c(c1)OCCO2)c1ccc(C(C)C)cc1` stands -2.62; under `CCN(CC)CCN1C(=O)C(=O)/C(=C(/O)c2cnn(-c3ccccc3)c2C)C1c1cccs1` (stereo not drawn), 0.414; under `CN(c1ccc(C(=O)NCc2ccccn2)cc1)S(C)(=O)=O`, 0.091. Under `COc1cc2c(cc1O)[C@H](Cc1ccc(Oc3cc(C[C@@H]4NCCc5cc(OC)c(O)cc54)ccc3O)cc1)NCC2` stands 0.142; under `Cc1ccc(-c2csc(NCCc3nc4cc(Cl)c(Cl)cc4n3CCOCCO)n2)cc1`, -0.914; under `CCOc1ccc(N(CC(=O)OC)S(=O)(=O)c2c(C)noc2C)cc1`, -5.9 (active). Under `CCn1cc(C(=O)NCC2COc3ccccc3O2)c2cc(OC)c(OC)cc2c1=O` (stereo not drawn) stands -0.122; under `CC(C)C(=O)OCC(=O)Nc1ccc2c(c1)CCC2`, 0.246; under `COc1ccc(Cl)cc1NC(=O)CN(C)C(=O)CNC(=O)C12CC3CC(CC(C3)C1)C2`, -3.51 (active). `O=C(NC(Nc1nc2ccc([N+](=O)[O-])cc2s1)(C(F)(F)F)C(F)(F)F)c1ccccc1`: the B-score was -8.17 (active).

As for `Cn1c(=O)n(C)c2cc(/C=N/NC(=O)c3cccc(Br)c3)ccc21`, the B-score was 1.83.

Turning to `CC(C)C(OC(=O)c1cccs1)C(=O)NC1CCCCC1` (stereo not drawn), the B-score is -0.509. Take `COc1cc([C@H](Cc2ccccc2)NC(C)=O)oc(=O)c1`: the B-score was -0.786. Under `NC1=NC[C@@H](Cc2ccc(O)cc2)N1CC1CCCCC1` stands 0.0175.

As to `CCCCNC(=O)c1onc(CSc2cccc(OC)c2)c1C(=O)O`, the B-score was -0.115. For the molecule `Cc1ccc(/C=N/NC(=O)C2=NNC(c3ccccc3)(c3ccccc3)C2)c(O)c1`, the B-score was -6.92 (active). Under `Cc1cccc(N2CCN(C(=O)CN(C)S(=O)(=O)c3ccc4c(c3)CCC(=O)N4)CC2)c1C` stands 1.04; under `COc1cccc(CNc2nc3nc4c(c(=O)n3[nH]2)CCC4)c1`, -0.11; under `C/C=C(\C)C(=O)NCCN1C2=NC[C@H](Cc3ccc(O)cc3)N2C[C@@H]1Cc1ccc(OC)cc1`, -0.0234. Under `CCO[C@H]1OC(C(=O)N2CCN(Cc3ccccc3)CC2)=C[C@@H](c2cn(C(C)=O)c3ccccc23)[C@@H]1CCCO` stands -1.16; under `CC(C)=CCC/C(C)=C/C(=O)O`, 0.444; under `O=C(CN1CCN(S(=O)(=O)c2ccc(F)cc2)CC1)Nc1ccccc1F`, 0.623. Regarding `CCOC(=O)C[C@H]1c2ccc(C(F)(F)F)cc2S(=O)(=O)N1c1ccccc1`, the B-score was -2.6.

Turning to `O=C(N/N=C/c1ccc(O)c(O)c1)C1c2ccccc2Oc2ccccc21`, the B-score is 1.05. Under `CCOc1ccc(N(CC(=O)NCc2ccc(OC)cc2)S(=O)(=O)c2c(C)noc2C)cc1` stands 0.15.
